Bioassay records as filed in PubChem BioAssay.
Hits are enriched below; roughly 3.3% of the tested compounds scored in any of these assays.
MBD2 DNA inh – blocks human MBD2 binding to methylated DNA | 370,000 tested, 0.31% active | inhibition, % at 4.4 µM | TR-FRET, MBD2 binding to methylated oligonucleotide | AID 686964 | Q9UBB5; in the data active = inhibition above about 13%
UHRF1 binding – UHRF1 methyl-DNA binding inhibition; Q96T88; UHRF1 binding to methylated oligo, TR-FRET; inhibition, % at 4.4 µM; 370,000 tested, 0.75% active; AID 687016; in the data active = inhibition above about 21%;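 note: UHRF1 SRA domain binding a hemimethylated CpG hairpin DNA probe; 0% = median of test compound wells and 100% = reference inhibitor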
Target sequence (Q96T88 whole entry, looked up, the tested form may be a part): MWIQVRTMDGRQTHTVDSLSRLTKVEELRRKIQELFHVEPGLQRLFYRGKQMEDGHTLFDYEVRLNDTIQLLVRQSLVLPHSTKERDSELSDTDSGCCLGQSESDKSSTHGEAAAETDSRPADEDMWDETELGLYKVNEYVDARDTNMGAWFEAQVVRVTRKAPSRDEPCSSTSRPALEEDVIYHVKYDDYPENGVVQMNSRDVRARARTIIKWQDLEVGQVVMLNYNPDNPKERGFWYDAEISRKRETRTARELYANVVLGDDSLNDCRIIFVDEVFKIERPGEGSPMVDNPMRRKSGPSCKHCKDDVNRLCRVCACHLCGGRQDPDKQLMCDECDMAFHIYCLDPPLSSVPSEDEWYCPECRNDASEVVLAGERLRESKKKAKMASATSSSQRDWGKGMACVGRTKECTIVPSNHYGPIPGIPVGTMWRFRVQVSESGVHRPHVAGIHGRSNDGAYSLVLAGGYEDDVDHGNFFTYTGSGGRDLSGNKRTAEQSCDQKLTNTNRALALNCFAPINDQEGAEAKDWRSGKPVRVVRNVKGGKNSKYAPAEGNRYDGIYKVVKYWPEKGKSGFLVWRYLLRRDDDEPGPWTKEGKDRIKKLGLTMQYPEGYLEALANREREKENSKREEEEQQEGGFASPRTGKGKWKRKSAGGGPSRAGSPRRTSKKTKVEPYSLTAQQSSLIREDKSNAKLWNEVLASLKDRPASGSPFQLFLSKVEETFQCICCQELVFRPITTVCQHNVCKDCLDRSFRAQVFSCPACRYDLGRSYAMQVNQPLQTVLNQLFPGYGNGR
PfGluPho inh – PfG6PD (Plasmodium falciparum) enzyme inhibition | 350,000 tested, 0.78% active | inhibition, % at 20 µM | PfGluPho enzyme, NADPH resazurin-diaphorase fluorescence;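 active = inhibition reaching at least a set limit at 20 µM in the primary screen, cut at about 59% in these data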;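 note: 0% = DMSO wells with substrate and 100% = DMSO wells lacking glucose-6-phosphate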
M18AAP inhibitor – PfM18AAP enzyme inhibition; recombinant PfM18AAP, H-Glu-NHMec fluorogenic cleavage; inhibition, % at 7.35 µM; 290,000 tested, 1.2% active;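 active = inhibition above the campaign mean inhibition over all tested compounds plus 3 SD, cut at about 28% in these data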;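 note: 0% = plate median of test compound wells and 100% = 2 mM ZnCl2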
PRMT1 FP inh – inhibitors of human PRMT1; inhibition, % at 2.79 µM; Q99873; AID 652257; 370,000 tested, 1.3% active; recombinant PRMT1, activity-based probe fluorescence polarization;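 active = inhibition above about 21% made by adding two undisclosed values, limit read from the data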
An asterisk follows results filed as active; . = no result given.

SMILES	MBD2 DNA inh	UHRF1 binding	PfGluPho inh	M18AAP inhibitor	PRMT1 FP inh
Cn1nc(CC(=O)Nc2ncc(Br)s2)c2ccccc2c1=O	7	22*	-6	-5	-4
COc1ccc(C(=O)Nc2ccc(S(=O)(=O)Nc3cc(C)nc(C)n3)cc2)c(OC)c1	1	3	-27	9	21*
O=C(COC(=O)C1CCN(S(=O)(=O)c2ccccc2)CC1)NC(=O)c1ccc(OC(F)F)cc1	3	26*	26	1	0
O=C(Nc1ccc(NC(=O)c2ccccc2Cl)cc1)c1cccnc1	-3	-2	11	2	-3
Oc1c(Br)cc(Br)c(/C=N/n2c(-c3ccccc3)n[nH]c2=S)c1Br	0	0	40	7	23*
CC(=O)N1CCC(=NNc2nc3ccccc3s2)CC1	-1	0	-9	23	4
O=c1[nH]c(SCc2nc3ccccc3c(=O)n2-c2ccccc2)nc2ccccc12	-7	35*	9	12	2
COC(=O)c1cc2c(c3c4cc(C)ccc4n(S(=O)(=O)c4ccc(C)cc4)c13)C(=O)N(Cc1ccccc1)C2	0	0	.	.	3
CC1=C(C#N)C(c2ccc3ncccc3c2)C(C#N)=C(C)N1	8	28*	18	5	8
O=S(=O)(O)c1cc(O)c2ccc(Nc3ccccc3)cc2c1	36*	64*	15	.	28*
CC(C)c1ccc(N2C(=O)CC(Sc3nc4ccccc4o3)C2=O)cc1 (stereo not drawn)	1	-1	31	-44	23*
C#CCOCCOCCOCCNc1nc(N2CCN(C(=O)CCCCCCCCCCNC(=O)[C@H](CCCCN)n3cc(C[C@@H](C)CC)nn3)CC2)nc(N2CCN(C(=O)CCCCCCCCCCNC(=O)[C@H](CCCN=C(N)N)n3cc(C[C@@H](C)CC)nn3)CC2)n1	.	.	52	.	.
Cc1cc(C)c(C)c(S(=O)(=O)N2CCN(c3ncnc4sc(C)c(C)c34)CC2)c1C	.	.	11	-2	.
CC1(OC(=O)c2ccco2)C(=O)C=C2C=C(C3CC3)OC=C2C1=O (stereo not drawn)	-7	1	26	.	18
COc1cc(/C=N/n2c(=S)[nH]nc(C)c2=O)cc([N+](=O)[O-])c1O	0	-6	8	29*	0
COc1cccc(Nc2ncnc3c2cnn3-c2cccc(C)c2)c1	0	2	45	-6	-2
Cc1ccc(SCCC(=O)Nc2ccccc2C(=O)NC(C)C)cc1	6	22*	-7	-6	-1
O=C(CSc1nnc(-c2ccco2)c(-c2ccco2)n1)Nc1ccccc1	11	41*	49	32*	48*
CCN(C(=O)COC(=O)Cc1coc2cc(C)ccc12)c1c(N)n(Cc2ccccc2)c(=O)[nH]c1=O	2	0	-24	.	1
CC(C)(Oc1ccc(Cl)cc1)C(=O)Nc1c2c(nn1C(C)(C)C)CS(=O)(=O)C2	4	1	-22	.	5
CCOC(=O)[C@@]12CN(C(=O)OC(C)(C)C)CC=C1N(Cc1ccc(OC)cc1)C(=O)[C@H]2CC(=O)N1CCN(C(=O)C2CC2)CC1	-6	-1	.	.	-3
COc1cc(O)c(C(C)=O)c(CC(=O)O)c1	10	28*	-3	.	4
NC(=O)c1ncn([C@@H]2O[C@H](CNCc3cc(Br)ccc3OCc3ccccc3)[C@@H](O)[C@H]2O)n1	4	-1	8	.	0
CCc1ccc(-n2cc(-c3ccc([N+](=O)[O-])cc3)[nH]c2=S)cc1	3	-1	41	9	4
CCOC(=O)[C@@]12CCCC3=C1N(CCC3)C(=O)[C@H]2CC(=O)NCc1cccc2ccccc12	-9	-2	.	.	-3
SMILES	MBD2 DNA inh	UHRF1 binding	PfGluPho inh	M18AAP inhibitor	PRMT1 FP inh
O=S(=O)(O)c1ccc(O)c2cc(Nc3ccccc3)ccc12	70*	92*	39	.	43*
Cc1ccsc1/C=N/Nc1nc(=O)[nH]nc1C	2	-2	-15	8	-2
O=C(COC(=O)c1ccco1)NCc1ccc2c(c1)OCO2	3	8	4	5	4
Cc1ccc(C(=O)NC2CC2)cc1S(=O)(=O)N1CCOCC1	0	1	-8	.	4
CS(=O)(=O)N(CC(=O)N1CCc2ccccc2C1)Cc1ccc(F)cc1	1	1	17	3	-1
CC(C)(Oc1ccc(Cl)cc1)C(=O)Nc1ncccn1	13	22*	-8	-12	3
CCNc1ccc(Br)cc(C(=O)/C=C/c2ccc3c(c2)OCO3)c1=O	3	6	33	16	38*
Cc1ccccc1-c1cc(C(=O)NCc2cccc(Br)c2)n(CC2CC(c3cccnc3)=NO2)n1 (stereo not drawn)	9	15	21	.	-2
O=C(CSc1nnc(-c2ccccc2)o1)c1nnc(-c2ccccc2)o1	-3	-3	-15	2	24*
Cc1c(OCC(F)(F)F)ccnc1CS(=O)c1nc2ccccc2[nH]1 (stereo not drawn)	-4	-1	50	22	28*
O=C(O)CSc1c(Cl)c(=O)oc2ccc(Cl)cc12	3	-3	-14	.	4
O=C(CSc1nnc(-c2ccncc2)n1Cc1ccco1)Nc1nccs1	4	1	-14	2	3
CCCCCC(=O)N/N=C/c1ccc([N+](=O)[O-])o1	2	2	11	-1	3
CCOC(=O)C1=C(C)N(c2ccccc2)C(=O)/C1=C\c1ccc(O)c(OC)c1	-5	-4	34	6	42*
O=C(O)C1(Nc2ccc([N+](=O)[O-])cc2[N+](=O)[O-])CCCC1	-6	-4	-3	.	23*
COc1ccc(/C=N/NC(=S)Nc2ccccc2)cc1COc1ccc(Br)cc1	1	0	-6	-3	-2
O=C1CSC(=S)N1/N=C/c1cc(Br)c(O)c(Br)c1	.	.	2	40*	.
Cc1noc(C)c1C(=O)Nc1cccc(S(=O)(=O)N2CCCCC2)c1	9	4	-5	.	2
CC1CN(S(=O)(=O)c2cccc(C(=O)NCc3ccccn3)c2)CC(C)O1 (stereo not drawn)	3	28*	-2	.	3
COc1ccc(/C=N/NC(=S)Nc2cccc(C(=O)O)c2)cc1	1	-2	2	30*	3
Cc1ccc(S(=O)(=O)Nc2ccc3oc(=O)sc3c2)c(C)c1	2	-5	-3	24	59*
CN(C)c1ccc(-c2[nH][nH]c(=O)c2NC(=O)c2ccccn2)cc1	15*	16	.	.	-4
O=C(NC(=S)Nc1ccc(F)c([N+](=O)[O-])c1)c1ccccc1F	-1	-1	17	9	33*
Cc1cccc(N2C(=O)c3cccc4c(N)ccc(c34)C2=O)c1	-37	-128	6	-14	162*
CO[C@H]1C=CO[C@@]2(C)Oc3c(C)c(O)c4c(O)c(c5c(nc6cc(C)ccn65)c4c3C2=O)NC(=O)C(C)=CC=C[C@H](C)[C@H](O)[C@@H](C)[C@@H](O)[C@@H](C)[C@H](OC(C)=O)[C@@H]1C	.	.	.	48*	.
Cc1ccc2nc(-c3ccc(C#N)cc3)c(Cc3cccc(F)c3)n2c1	-1	13	.	.	3
O=C(COC(=O)c1ccc[nH]c1=O)NC1CCCCCCC1	0	2	4	-19	-1
CCOC(=O)CC1C(=O)NCCN1Cc1cccc(C(F)(F)F)c1 (stereo not drawn)	-1	-5	2	2	24*
